Measurements from PubChem BioAssay AID485275 (NMMLSC, 2010).
The whole screen tested about 330,000 compounds, of which about 1,400 (0.42%) were called active. The list comes from a sample in which actives are over-represented; it also holds similar structures and randomly drawn compounds. Values without a mark were called inactive.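 Rule for the calls: active = plate passing quality check with inhibition over a set limit, or well fluorescence over plate mean plus 4 SD; inactive = the rest.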

Assay: inhibitors of Candida efflux pumps in yeast, primary screen, S. cerevisiae, Nile Red, multiplex (AID 485275);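 note: Nile Red retained in pooled yeast measured as flow cytometry median fluorescence; 0% = buffer negative control and 100% = Enniatin B positive control; higher means more Nile Red kept so more efflux inhibition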
Conditions: S. cerevisiae Candida pump triplex, at 10 µM, stronger effect = higher value

Compound | inhibition
CCOC(OCC)c1ccc(/C=C\c2nccc(N)n2)cc1 | -0.05%
COc1ccccc1NC(=O)C1CCCN1S(=O)(=O)c1ccc(Cl)cc1 (stereo unspecified) | 0.94% (active)
O=C(O)CCCCCCCCCC[n+]1ccccc1 | 0.3%
CC1CCN(C(=O)CCNC(=O)c2ccccc2)CC1 | -0.28%
NNC(=O)CSc1nnc(-c2ccccc2)n1-c1ccccc1 | 0.17%
CSCCC(NC(=O)COc1ccccc1)C(=O)OCC(=O)c1cc2ccccc2o1 (stereo unspecified) | -0.18%
Cc1cc(/C=N/NC(=O)CC2(C)OCCO2)c(C)n1-c1ccc(Cl)c(Cl)c1 | 1.6% (active)
COCC(C)NC(=O)c1ccc(-n2nc(C(F)(F)F)cc2-c2cccs2)cc1 (stereo unspecified) | -0.07%
CSCC(NS(=O)(=O)c1ccc(C)cc1)C(=O)O (stereo unspecified) | -0.01%
COc1ccc(C(=O)NC(=S)Nc2ccccc2N2CCN(S(C)(=O)=O)CC2)cc1OC | 0.06%
Cc1csc(NC(=O)c2ccc(C)s2)n1 | 0.06%
CCCCOc1ccc(C(=O)NCC(=O)OCC(=O)c2c(N)n(C)c(=O)n(C)c2=O)cc1 | 0.65% (active)
CCOC(=O)C1(Cc2cccc(OC)c2)CCCN(C(=O)CCSC)C1 (stereo unspecified) | 0.41%
O=C(Nc1nccs1)c1cc(S(=O)(=O)N2CCOCC2)c(Cl)cc1Cl | -0.05%
CCC(Cc1ccccc1)NS(=O)(=O)c1ccc2c(c1)NC(=O)CS2 (stereo unspecified) | -0.01%
Cc1cccc(C)c1NC(=O)C(Cl)C(=O)c1ccccc1 (stereo unspecified) | 0.07%
CCn1cc(C(=O)N2CC(C)CC(C)C2)c(=O)c2cc(S(=O)(=O)N3CCCC3)ccc21 (stereo unspecified) | 0.08%
O=S(=O)(c1ccccc1)N1CCc2ccccc21 | 0.75% (active)
Cc1oc2cc3oc(=O)ccc3cc2c1C | 2.16% (active)
CCCN1CNC(=S)N(CCc2ccccc2)C1 | -0.07%
Cc1ccc(C(=O)Nc2ccc(NC(=O)c3cccs3)cc2)c(C)c1 | 0.18%
COc1ccc(OCC(=O)NNC(=O)C2CCC2)cc1 | 0.28%
CCOc1ccc(C2/C(=C(/O)c3ccc4c(c3)CC(C)O4)C(=O)C(=O)N2CCCn2ccnc2)cc1 (stereo unspecified) | 4.24% (active)
COc1ccc(S(=O)(=O)N2CCCCCC2)cc1C(=O)N(C)Cc1cccc(OC)c1OC | 0.1%
COc1cc(Cl)c(C)cc1NC(=O)CSc1nnc(-c2cccnc2)n1Cc1ccco1 | 0.03%
O=C(CC(=O)N/N=C\c1cccc(Cl)c1Cl)NCc1ccccc1 | 0.27%
